One experiment deals with Tov112D. Description: Primary qHTS to identify gynecologic anti-cancer compounds using libraries of approved drugs and bioactive compounds (AID 1345084). Further: on the % scale 0 is the no-effect control and ±100 the full control effect; nearly all actives have a fitted effect of over 55% in size. The conditions noted are these: Gynecologic cancer cell panel viability, ATPlite luminescence, 48 h; series mostly up to 57.5 µM. The method, boiled down:
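In this quantitative HTS, cell killing is estimated from loss of ATP-dependent luciferase light. Cells see five compound concentrations over a 48 h exposure.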
Background: In qHTS, concentration-response curves come from the screen itself.

Experiment [1] is described as follows: Drug repurposing screens with cells derived from glioblastoma tumor samples (AID 1345199). Further: nearly all actives have a fitted effect of over 40% in size. Further: potency means the concentration at half of the fitted maximal effect. On activity, negative = cell killing: on the % scale 0 is the no-effect control and ±100 the full control effect. The conditions noted are these: GBM patient neurospheres viability, ATP luminescence, 48 h. The essentials: (§1)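 Primary testing used CD133+ neurospheres from four GBM patients, seven concentrations, 48 h exposure and ATP-based viability; confirmation added three slower-growing patient lines.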

A further experiment relates to astro. The experiment is described as above. The conditions noted are these: viability, ATP luminescence, 48 h; series mostly up to 45.9 µM. The method, boiled down:
as §1

The target in experiment [2] is Nuclear receptor subfamily 1 group I member 2 (Rattus norvegicus) (UniProt Q9R1A7). Description: qHTS assay for small molecule activators of the rat pregnane X receptor (rPXR) signaling pathway (AID 651751; call rule not given here; further: 0% is about no effect). The conditions noted are these: rPXR reporter cells, luciferase (One-Glo), 24 h.
Chain of Nuclear receptor subfamily 1 group I member 2 (Rattus norvegicus) (Q9R1A7 whole entry, looked up): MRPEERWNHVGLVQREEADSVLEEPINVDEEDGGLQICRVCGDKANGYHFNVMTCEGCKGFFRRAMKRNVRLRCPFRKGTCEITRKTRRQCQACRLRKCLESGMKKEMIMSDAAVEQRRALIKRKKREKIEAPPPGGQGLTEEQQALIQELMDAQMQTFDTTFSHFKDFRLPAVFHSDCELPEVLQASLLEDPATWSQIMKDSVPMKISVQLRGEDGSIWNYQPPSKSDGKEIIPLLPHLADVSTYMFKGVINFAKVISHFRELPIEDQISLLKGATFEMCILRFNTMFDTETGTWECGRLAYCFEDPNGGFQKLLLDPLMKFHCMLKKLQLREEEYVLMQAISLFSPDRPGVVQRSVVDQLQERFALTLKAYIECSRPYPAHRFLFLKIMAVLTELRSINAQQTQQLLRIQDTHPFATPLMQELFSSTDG
Experiment [3] in a line: qHTS assay for small molecule activators of the human pregnane X receptor (PXR) signaling pathway (AID 720659; call rule not given here; further: 0% is about no effect).
[4] abbreviates: at 45.9 µM (top of the series), tumour line B.
The mark [5] stands for this setting: at 45.9 µM (top of the series), tumour line D.
[6] abbreviates: at 46.1 µM (top of the series), tumour line C.
Where [7] appears, read: at 20 µM (top of the series), tumour line C.
The mark [8] stands for this setting: at 21.2 µM (top of the series), tumour line B.
The mark [9] stands for this setting: at 21.2 µM (top of the series), tumour line D.

Where “and” joins values, the source holds several entries; their conditions need not be identical. Equal values may be shown once. Values without a mark were called inactive. Inconclusive results are not listed. Calls of active or inactive are those of the source. Unless noted, the call rests on the fitted dose curve; in most records, active means well fitted curve in the direction sought with a large enough effect; inconclusive means small, poorly fitted or top-dose-only effect, or another doubt; inactive means no such curve, though single readings can be large; an effect the other way counts as inactive or inconclusive.

Regarding `Cc1cn([C@H]2C[C@H](F)[C@@H](CO)O2)c(=O)[nH]c1=O`, the Potency entry with Tov112D and in the experiment on astro was “inactive” throughout. Further, the activity, negative = cell killing in experiment [1] (setting [4]) was -16.6%; in experiment [1] (setting [5]) it was -21.3%; in experiment [1] (setting [6]) it was -27%.

`CCc1oc2ccccc2c1C(=O)c1cc(Br)c(O)c(Br)c1`: the Potency entry in the experiment on Tov112D was “inactive”. The activity, negative = cell killing in experiment [1] (at 46 µM (top of the series), tumour line A) was -39.6%; in experiment [1] (setting [6]) it was -6.19%. The values for the Potency (in experiment [1] (tumour line D); in the experiment on astro) were 35.5 µM (active) and 28.2 µM (active), respectively.

Take `CC(C)NCC(O)c1ccc2ccccc2c1` (stereo not drawn): the Potency entry with Tov112D and with astro was “inactive” throughout. Further, the activity, negative = cell killing in experiment [1] (setting [4]) was -12.4%; in experiment [1] (setting [5]) it was -5.15%; in experiment [1] (setting [6]), -5.59%.

On to `COc1ccc(/C=N/NC(=O)c2ccncc2)cc1OC`, for which the Potency entry with Tov112D and in the experiment with astro was “inactive” each time. In addition, the results for the activity, negative = cell killing in experiment [1] (setting [4]), in experiment [1] (setting [5]) and in experiment [1] (setting [6]) were -3.24%, -6.28% and -25%, respectively.

Regarding `O=C1c2cccc3c2[C@H](CCC3)CN1[C@@H]1CN2CCC1CC2`, the Potency entry with Tov112D and in the experiment on astro was “inactive” in each case. In addition, in experiment [1] (setting [4]), the activity, negative = cell killing was -28.4%. The Potency in experiment [1] (tumour line A) and in experiment [1] (tumour line D) was 11.2 µM (active) throughout.

For the compound `FC1(F)C(F)(F)C(F)(F)C2(F)C(F)(F)C(F)(F)C(F)(F)C(F)(F)C2(F)C1(F)F` (stereo not drawn), the Potency entry in the experiment on Tov112D and in the experiment with astro was “inactive” throughout. Moreover, the figures for the activity, negative = cell killing in experiment [1] (setting [4]), in experiment [1] (setting [5]) and in experiment [1] (setting [6]) were -14.2%, -0.34% and -17%, respectively.

`c1ccc(CC2=NCCN2)cc1`: the Potency entry with Tov112D and in the experiment on astro was “inactive” in each case. For the same compound, the activity, negative = cell killing in experiment [1] (setting [7]) is -9.44%; in experiment [1] (setting [8]), -1.18%; in experiment [1] (setting [9]), -24.9%.

For the compound `O=C(Nc1ccccc1)OCC(CN1CCCCC1)OC(=O)Nc1ccccc1` (stereo not drawn), the Potency entry in the experiment with Tov112D and with astro was “inactive” each time. The activity, negative = cell killing in experiment [1] (setting [7]) is -1.96%. For the same compound, the Potency in experiment [1] (tumour line A) is 11.2 µM (active); in experiment [1] (tumour line D) it was 10 µM (active).

Turning to `C[C@@H](O)[C@H]1C(=O)N2C(C(=O)O)=C([C@H]3CCCO3)S[C@H]12`, the Potency result with Tov112D and with astro was “inactive” in each case. The activity, negative = cell killing was -7.31% in experiment [1] (setting [4]), -12.1% in experiment [1] (setting [5]) and -5.94% in experiment [1] (setting [6]).

Turning to `C[N+]1(C)CCC(=C(c2ccccc2)c2ccccc2)CC1`, the Potency entry in the experiment with Tov112D and in the experiment on astro was “inactive” each time. Further, the activity, negative = cell killing is 3.13% in experiment [1] (setting [7]), -8.97% in experiment [1] (setting [8]) and 4.56% in experiment [1] (setting [9]).

Regarding `O=C1[C@H](CC[C@H](O)c2ccc(F)cc2)[C@@H](c2ccc(O)cc2)N1c1ccc(F)cc1`, the Potency entry in the experiment on Tov112D and in the experiment with astro was “inactive” in each case. For the same compound, the activity, negative = cell killing was -11.2% in experiment [1] (setting [4]), -13.5% in experiment [1] (setting [5]) and 1.66% in experiment [1] (setting [6]).

Take `O=C(O)c1ccc(S(=O)(=O)N(Cl)Cl)cc1`: the Potency result in the experiment on Tov112D and with astro was “inactive” each time. Also, the results for the activity, negative = cell killing in experiment [1] (setting [4]), in experiment [1] (setting [5]) and in experiment [1] (setting [6]) were -12%, -8.56% and -26.9%, respectively. In addition, the max response in experiment [2] was 3.23%. In addition, the compound was called inactive in experiment [3].

In the case of `CCOC(=O)c1c(N)sc2c1CCN(Cc1ccccc1)C2`, the Potency result in the experiment with Tov112D and in the experiment with astro was “inactive” in each case. Moreover, in experiment [1] (setting [6]), the activity, negative = cell killing was -15.7%. Also, the Potency in experiment [1] (tumour line A) is 11.2 µM (active).

Take `CCC1Nc2cc(Cl)c(S(N)(=O)=O)cc2S(=O)(=O)N1` (stereo not drawn): the Potency result in the experiment on Tov112D and in the experiment on astro was “inactive” throughout. Further, the activity, negative = cell killing is -19.7% in experiment [1] (setting [4]), 9.79% in experiment [1] (setting [5]) and -1.53% in experiment [1] (setting [6]).

As for `CCCCCCCCCCCCCCCCO`, the Potency entry with Tov112D and in the experiment with astro was “inactive” each time. For the same compound, the activity, negative = cell killing in experiment [1] (setting [4]) is -2.36%; in experiment [1] (setting [5]) it was 5.55%; in experiment [1] (setting [6]), 3.59%. The max response in experiment [2] was 0.781%. Moreover, the outcome in experiment [3] was inactive.

Turning to `CN(C)C(=O)Nc1ccc(Cl)c(Cl)c1`, the Potency entry with Tov112D and in the experiment on astro was “inactive” throughout. Besides, the figures for the activity, negative = cell killing in experiment [1] (setting [4]), in experiment [1] (setting [5]) and in experiment [1] (setting [6]) were -10.4%, -7.69% and -10.1%, respectively. Moreover, the max response in experiment [2] is 5.92%. In addition, the result in experiment [3] was inactive.

Regarding `CCOC(=O)c1ccc(N)cc1`, the Potency result in the experiment on Tov112D and with astro was “inactive” each time. In addition, the activity, negative = cell killing in experiment [1] (setting [9]) is -25.1%. Moreover, the Potency in experiment [1] (tumour line B) is 14.1 µM (active).

In the case of `O=C(O)C1(C(=O)O)CCC1.[NH2-].[NH2-].[Pt+2]`, the Potency result in the experiment with Tov112D and with astro was “inactive” in each case. In addition, the activity, negative = cell killing is -20.6% in experiment [1] (setting [4]), -8.04% in experiment [1] (setting [5]) and -13.1% in experiment [1] (setting [6]).

Consider `CCCCC(CC)COC(=O)c1ccc(N(C)C)cc1` (stereo not drawn), for which the Potency result with Tov112D and in the experiment on astro was “inactive” each time. Besides, the activity, negative = cell killing in experiment [1] (setting [4]) was -7.11%; in experiment [1] (setting [5]) it was -11.8%; in experiment [1] (setting [6]), -2.69%. The max response in experiment [2] was 5.66% and 6.49%.

Consider `CCCCCCCC/C=C\CCCCCCCCN`, for which the Potency result in the experiment with Tov112D and in the experiment on astro was “inactive” in each case. The figures for the activity, negative = cell killing in experiment [1] (setting [4]), in experiment [1] (setting [5]) and in experiment [1] (setting [6]) were -5.85%, -1.47% and -19.7%, respectively. For the same compound, the max response in experiment [2] is 3.35%. In addition, the compound was classed as inactive in experiment [3].

Turning to `CO[C@]12C[C@@H](COC(=O)c3cncc(Br)c3)CN(C)[C@@H]1Cc1cn(C)c3cccc2c13`, the Potency result with Tov112D and with astro was “inactive” each time. Further, the figures for the activity, negative = cell killing in experiment [1] (setting [4]), in experiment [1] (setting [5]) and in experiment [1] (setting [6]) were -27.1%, -16.6% and -7.09%, respectively.

For `C/C=C/c1ccc(O)c(OC)c1`, the Potency entry in the experiment with Tov112D and in the experiment with astro was “inactive” throughout. For the same compound, the activity, negative = cell killing in experiment [1] (setting [4]) was -4.55%; in experiment [1] (setting [5]), -0.156%; in experiment [1] (setting [6]) it was -3.58%. In addition, the max response in experiment [2] was 1.38% and 1.79%. For the same compound, the compound was called inactive in experiment [3].

For the compound `CCC(C(=O)OCCOCCN(CC)CC)c1ccccc1` (stereo not drawn), the Potency result in the experiment on Tov112D and in the experiment on astro was “inactive” throughout. The activity, negative = cell killing in experiment [1] (setting [6]) is -29.9%. The Potency in experiment [1] (tumour line A) is 14.1 µM (active).

(Values after PubChem BioAssay (NCATS).)
